The supplement of paper PMC3545927
The other results are listed elsewhere or left out. No count for the full screen is at hand.

B1: HC624 (peptide)
chain: CAKMIGGHYVAGNASASA
B2: HC301 (peptide)
chain: CACGSVFLVGAGNASASA
B3: HC2244 (peptide)
chain: CAEVVTSTWIAGNASASA
B4: HC2342 (peptide)
chain: CAEQPCHRPSAGNASASA
B5: HC1293 (peptide)
chain: CAEREISVPAAGNASASA
B6: HC1642 (peptide)
chain: CAGQLDLSGWAGNASASA
B7: FS-1403 (peptide)
chain: CARRRRNKRYAGNASASA
B8: FS-944 (peptide)
chain: CALRRRRKRYAGNASASA
B9: HC1972 (peptide)
chain: CAEETTPCSGAGNASASA
B10: HC1893 (peptide)
chain: CATTPCSRSWAGNASASA
B11: HC638 (peptide)
chain: CAPLRDWAHNAGNASASA
B12: HC2578 (peptide)
chain: CASTPCSAHTAGNASASA
B13: FS-84 (peptide)
chain: CARKIRKKRLAGNASASA
B14: HC546 (peptide)
chain: CAFFCFAWYLAGNASASA
B15: FS-1728 (peptide)
chain: CARKMRLGDAAGNASASA
B16: FS-2947 (peptide)
chain: CARHSRQVLLAGNASASA
B17: FS-2427 (peptide)
chain: CARKVREAYLAGNASASA
B18: FS-1259 (peptide)
chain: CARHSRKKRLAGNASASA
B19: FS-1961 (peptide)
chain: CARKVRDKISAGNASASA
B20: FS-2948 (peptide)
chain: CARHSRSQGAAGNASASA
B21: FS-2558 (peptide)
chain: CARKIRIKGIAGNASASA
B22: FS-1260 (peptide)
chain: CARKMRPARLAGNASASA
B23: HC1273 (peptide)
chain: CAELIEANLLAGNASASA
B24: FS-1811 (peptide)
chain: CARYSRSSAAAGNASASA
B25: FS-3128 (peptide)
chain: CARWGRFLLQAGNASASA
B26: FS-1679 (peptide)
chain: CARAARSLLQAGNASASA
B27: FS-1805 (peptide)
chain: CARVVRELLQAGNASASA
B28: HC379 (peptide)
chain: CAWLAGLFYHAGNASASA
B29: HC851 (peptide)
chain: CAPLEVIKGGAGNASASA
B30: HC1175 (peptide)
chain: CACHCGAEITAGNASASA
B31: FS-1146 (peptide)
chain: CAPAARRRRSAGNASASA
B32: FS-264 (peptide)
chain: CALAARRRRSAGNASASA
B33: FS-682 (peptide)
chain: CALAARGARLAGNASASA
B34: FS-1101 (peptide)
chain: CAVFKRRRRSAGNASASA
B35: FS-877 (peptide)
chain: CATAQRRRRSAGNASASA
B36: FS-367 (peptide)
chain: CAPAARFKKFAGNASASA
B37: FS-200 (peptide)
chain: CATALRRARSAGNASASA
B38: HC2272 (peptide)
chain: CAELEVVTSTAGNASASA
B39: HC1789 (peptide)
chain: CAYEMEECSQAGNASASA
B40: HC1101 (peptide)
chain: CANLLPAILSAGNASASA
B41: HC323 (peptide)
chain: CANWSPTTALAGNASASA
B42: HC328 (peptide)
chain: CAAQLLRIPQAGNASASA
B43: HC1738 (peptide)
chain: CAMEECSTHLAGNASASA

Target: furin, P09958
Sequence (P09958 whole entry): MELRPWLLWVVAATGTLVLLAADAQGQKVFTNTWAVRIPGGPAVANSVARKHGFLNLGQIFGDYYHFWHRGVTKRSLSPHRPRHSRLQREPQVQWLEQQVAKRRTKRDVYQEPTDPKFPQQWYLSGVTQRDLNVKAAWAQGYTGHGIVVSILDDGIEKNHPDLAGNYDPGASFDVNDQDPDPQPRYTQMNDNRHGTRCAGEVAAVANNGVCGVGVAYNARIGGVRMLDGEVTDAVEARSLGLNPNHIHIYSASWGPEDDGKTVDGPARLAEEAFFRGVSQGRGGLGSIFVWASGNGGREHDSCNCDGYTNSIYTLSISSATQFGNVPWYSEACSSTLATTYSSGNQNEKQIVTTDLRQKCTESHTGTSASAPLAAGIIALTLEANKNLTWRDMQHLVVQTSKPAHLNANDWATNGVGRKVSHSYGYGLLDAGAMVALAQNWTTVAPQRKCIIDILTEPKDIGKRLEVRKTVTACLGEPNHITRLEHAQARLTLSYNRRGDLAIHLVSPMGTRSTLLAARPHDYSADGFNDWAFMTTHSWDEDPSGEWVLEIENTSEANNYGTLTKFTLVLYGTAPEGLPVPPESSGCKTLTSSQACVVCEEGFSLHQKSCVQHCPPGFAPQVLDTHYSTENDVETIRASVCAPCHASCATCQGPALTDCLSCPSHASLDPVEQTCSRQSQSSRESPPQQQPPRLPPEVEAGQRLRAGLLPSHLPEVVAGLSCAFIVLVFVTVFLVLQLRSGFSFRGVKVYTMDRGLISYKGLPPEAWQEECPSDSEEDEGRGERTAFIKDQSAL
Assay: furin cleavage Z-score vs untreated control; higher = more cleavage, active = 3.5 or more, inactive = 1 or less, 8 variable residues between constant flanks
Outline: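 Abundance of DNA freed from bead-bound 8-mer peptide–cDNA fusions by purified furin was measured as sequencing read counts after PCR adapter tagging. Cutting ran 7.5, 15 or 30 min in 0.01 ml of 50 mM HEPES pH 7.5 with CaCl2 and NaCl at 1:10 enzyme:substrate. The cleavage Z-score expresses these log counts against furin-free reactions after lowess adjustment and median absolute deviation scaling.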

Row | Sequence | furin cleavage Z-score (7.5 min) | furin cleavage Z-score (15 min) | furin cleavage Z-score (30 min)
1 | B1 | -0.495 (inactive) | -0.0648 (inactive) | -0.0572 (inactive)
2 | B2 | -1.62 (inactive) | -1.91 (inactive) | -1.35 (inactive)
3 | B3 | 0.57 (inactive) | 0.293 (inactive) | 0.802 (inactive)
4 | B4 | -1.24 (inactive) | 2.02 | -0.236 (inactive)
5 | B5 | -0.452 (inactive) | -1.55 (inactive) | -0.526 (inactive)
6 | B6 | -0.176 (inactive) | 0.869 (inactive) | 0.13 (inactive)
7 | B7 | 12.8 (active) | 14.4 (active) | 10.6 (active)
8 | B8 | 11.8 (active) | 14.5 (active) | 10.2 (active)
9 | B9 | -1.3 (inactive) | -1.71 (inactive) | -0.823 (inactive)
10 | B10 | 0.791 (inactive) | 0.627 (inactive) | -0.432 (inactive)
11 | B11 | 0.639 (inactive) | 0.256 (inactive) | 0.786 (inactive)
12 | B12 | -0.678 (inactive) | -2.17 (inactive) | 0.0661 (inactive)
13 | B13 | 9.24 (active) | 9.01 (active) | 7.01 (active)
14 | B14 | -1.2 (inactive) | -0.615 (inactive) | -0.815 (inactive)
15 | B15 | 0.749 (inactive) | 0.395 (inactive) | -0.759 (inactive)
16 | B16 | 0.717 (inactive) | 2.58 | 2.14
17 | B17 | 5.91 (active) | 6.8 (active) | 7.91 (active)
18 | B18 | 8.52 (active) | 11.2 (active) | 9.02 (active)
19 | B19 | -0.364 (inactive) | -1.5 (inactive) | 1.37
20 | B20 | -0.651 (inactive) | 0.879 (inactive) | -0.497 (inactive)
21 | B21 | 0.0544 (inactive) | -0.85 (inactive) | -1.75 (inactive)
22 | B22 | 3.41 | 4.23 (active) | 4.92 (active)

Row | Sequence | furin cleavage Z-score (7.5 min) | furin cleavage Z-score (15 min) | furin cleavage Z-score (30 min)
23 | B23 | -1.11 (inactive) | -1.92 (inactive) | 0.0877 (inactive)
24 | B24 | 1.3 | 1.43 | 0.767 (inactive)
25 | B25 | 0.358 (inactive) | 1.41 | 0.253 (inactive)
26 | B26 | 1.57 | 0.802 (inactive) | 5.01 (active)
27 | B27 | 5.28 (active) | 8.9 (active) | 7.51 (active)
28 | B28 | -1.56 (inactive) | -0.299 (inactive) | -1.72 (inactive)
29 | B29 | 1.06 | 0.444 (inactive) | 0.579 (inactive)
30 | B30 | -0.983 (inactive) | -1.4 (inactive) | -0.977 (inactive)
31 | B31 | 11.4 (active) | 10.2 (active) | 8.82 (active)
32 | B32 | 10.9 (active) | 11 (active) | 8.11 (active)
33 | B33 | -1.17 (inactive) | 0.199 (inactive) | 0.619 (inactive)
34 | B34 | 12.7 (active) | 11.3 (active) | 8.61 (active)
35 | B35 | 8.41 (active) | 7.47 (active) | 6.08 (active)
36 | B36 | -0.438 (inactive) | -0.599 (inactive) | -0.45 (inactive)
37 | B37 | 1.48 | 0.619 (inactive) | 0.983 (inactive)
38 | B38 | -0.698 (inactive) | -0.669 (inactive) | -1.12 (inactive)
39 | B39 | 0.403 (inactive) | -0.566 (inactive) | 1.37
40 | B40 | -0.111 (inactive) | 0.993 (inactive) | -0.0781 (inactive)
41 | B41 | -0.0824 (inactive) | -0.415 (inactive) | -0.513 (inactive)
42 | B42 | -1 (inactive) | 1.5 | 0.847 (inactive)
43 | B43 | 0.958 (inactive) | 0.401 (inactive) | 0.22 (inactive)
